Most compounds without a hit are left out; they make up all but 18% or so of the library.
GCN5L2 inh – blocks human GCN5L2 histone acetyltransferase. AID 504327. 390,000 compounds, 0.21% hits. GCN5L2 HAT assay, ThioGlo1 CoA-SH fluorescence. Q92830. Potency, µM (series often up to 58.9 µM), for inactives: top-dose activity change, negative = inhibition, hits mostly inhibitors
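Titration-based screen in which CoA formation is detected via maleimide probe ThioGlo1 (50uM) turning fluorescent on thiol reaction; substrates H3(1-25) 75uM and acetyl-CoA 70uM, GCN5L2 20nM, 20 min incubation at room temperature.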
DT40 TDP1 no CPT – qHTS for Inhibitors of human tyrosyl-DNA phosphodiesterase 1 (TDP1): qHTS in cells in absence of CPT | 420,000 compounds, 15% hits | Potency, µM (titrated, usually from 46.2 µM), without a hit: at the highest dose activity change, negative = growth inhibition, hits mostly inhibitors | DT40 Tdp1-/- hTDP1 cells, no CPT, ATP luminescence, 48 h; further: nearly all actives have a fitted effect of over 55% in size
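No-CPT arm: Tdp1-/-;hTDP1 DT40 cells (400/well) plus compounds, incubated ≥48 hr at 37 °C. Readout CellTiter-Glo luminescence.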
DT40 TDP1 CPT – growth inhibition of DT40 Tdp1-/-;hTDP1 cells with camptothecin (screen for TDP1 inhibitors). chicken DT40 Tdp1-/-;hTDP1 cells + 20 nM CPT, ATP luminescence, 48 h. Potency, µM (titrated, usually from 46.2 µM), inactives show top-dose activity change, negative = growth inhibition, actives largely listed as inhibitors. 420,000 compounds, 12% hits; further: nearly all actives have a fitted effect of over 55% in size
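Cell growth measured by CellTiter-Glo luminescence after a minimum 48 h, 37 C compound exposure with 20 nM CPT in Tdp1-knockout DT40 cells stably expressing hTDP1, seeded 400/well; qHTS titration format.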
TDP1 inh – TDP1 (human) enzyme inhibition; Potency, µM (doses to about 130 µM), inactives show at the top dose activity change, negative = inhibition, hits mostly inhibitors; AID 485290; 350,000 compounds, 0.28% hits; recombinant TDP1, AlphaScreen DNA substrate cleavage; Q9NUW8; further: nearly all actives have a fitted effect of over 40% in size
Target sequence (Q9NUW8 whole entry, looked up): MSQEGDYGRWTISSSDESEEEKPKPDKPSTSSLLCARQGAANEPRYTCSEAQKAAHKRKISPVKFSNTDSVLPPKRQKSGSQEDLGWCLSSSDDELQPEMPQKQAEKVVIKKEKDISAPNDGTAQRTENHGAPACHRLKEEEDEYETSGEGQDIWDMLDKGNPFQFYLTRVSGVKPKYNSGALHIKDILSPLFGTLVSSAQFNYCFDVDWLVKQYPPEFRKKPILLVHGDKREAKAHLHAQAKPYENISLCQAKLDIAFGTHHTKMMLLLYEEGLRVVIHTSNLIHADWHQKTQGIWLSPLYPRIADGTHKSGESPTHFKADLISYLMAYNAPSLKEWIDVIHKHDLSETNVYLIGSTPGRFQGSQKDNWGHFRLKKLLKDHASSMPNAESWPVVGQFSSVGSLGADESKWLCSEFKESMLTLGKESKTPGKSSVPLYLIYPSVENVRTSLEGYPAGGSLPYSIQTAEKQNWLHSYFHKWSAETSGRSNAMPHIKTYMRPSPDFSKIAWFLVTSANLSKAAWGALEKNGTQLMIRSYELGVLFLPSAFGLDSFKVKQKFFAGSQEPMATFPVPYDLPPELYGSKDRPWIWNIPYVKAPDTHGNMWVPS
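AlphaScreen read-out: signal falls as enzyme removes the 3' tyrosine-FITC from a 5'-biotinylated DNA oligo (15 nM, 5 min, RT). Enzyme was E. coli-made recombinant Tdp1 at 1 nM, exposed to compound for 15 min beforehand; beads 10 ug/ml, 10 min.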
PLK1 PBD inh – PLK1 (human) polo-box domain binding inhibition; P53350; Plk1 PBD binding of FITC phosphopeptide, fluorescence polarization; Potency, µM, for inactives: max response, negative = inhibition, most hits filed as inhibitors; 360,000 compounds, 2.8% hits; further: series mostly up to about 57 µM; nearly all actives have a fitted effect of over 65% in size
VDR inhibitor – blocks the human vitamin D receptor; P11473; VDR-SRC2-3 peptide fluorescence polarization, 2 h; Potency, µM, for inactives: max response, negative = inhibition, hits mostly inhibitors; 400,000 compounds, 0.93% hits; AID 504847
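After 23 nl compound addition and a short centrifugation, plates sat for 2 hours at ambient temperature; polarization of fluorescence then indicated loss of VDR binding to peptide SRC2-3.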
* hit, by the source's call; ? = inconclusive; · = not tested or not shown; [ ] = remark or other dose. The call rests on the fitted dose curve; in most records, active means well fitted curve in the direction sought with a large enough effect; inconclusive means small, poorly fitted or top-dose-only effect, or another doubt; inactive means no such curve, though single readings can be large; an effect the other way counts as inactive or inconclusive. On the % scale 0 is the no-effect control and ±100 the full control effect; potency means the concentration at half of the fitted maximal effect.

SMILES | GCN5L2 inh | DT40 TDP1 no CPT | DT40 TDP1 CPT | TDP1 inh | PLK1 PBD inh | VDR inhibitor
CC(=O)c1cn(CC(=O)Nc2cccc(C)c2C)c2ccccc12 | -0.4% | 25.9µM* | ? | -1.2% | -12.1% | 7.5%
COc1cc(C2C(C#N)=C(N)Oc3cc(N)ccc32)cc(OC)c1OC (centres undefined) | -7.7% | 0.651µM* | 0.92µM* | 5.2% | -2.7% | -2.2%
Cc1ccc(-c2cc3nc(NCCc4ccncc4)n(C)c(=O)c3s2)cc1 | · | ? | 23.1µM* | · | 2.3% | ·
Cc1ccc(S(=O)(=O)c2ccc(Oc3cccc(C)c3)cc2)cc1 | ? | 20.6µM* | ? | · | -3.0% | -4.7%
CCn1nc(-c2ccc(C)cc2)nc2c(=O)n(C)c(=O)nc1-2 | · | 2.24µM* | 1.58µM* | -0.1% | · | ?
Cc1ccc(NC(=O)CCn2c(=O)[nH]c3ccsc3c2=O)cc1F | -19.4% | -8.8% | 4.2% | 8.2% | -2.3% | -2.4%
Cc1[nH]c2ccccc2c1/C=C/c1c[nH]c2ccccc12 | · | 11.2µM* | ? | · | · | ·
CCN1C(=O)C(C(=O)Nc2ccc(OC)cc2)C2CC1(C)Oc1ccccc12 (centres undefined) | 0.7% | -20.8% | -13.6% | 2.8% | -4.6% | -3.3%
Cn1c(=O)c2c(nc(CN3CCN(c4ccccc4)CC3)n2CCc2ccccc2)n(C)c1=O | · | 23.1µM* | 23.1µM* | · | -5.3% | 5.8%
CCN(CC)S(=O)(=O)c1cc(C(=O)N2CCc3ccccc32)ccc1Cl | -4.1% | 9.2µM* | ? | 2.0% | -22.9% | 1.6%
N/C(Cc1ccc(Cl)cc1)=N\OC(=O)c1cccc2ccccc12 | -7.1% | 29.1µM* | ? | 3.8% | -5.1% | 9.9%
COc1ccc(CNC(=O)CN2C(=O)NC(Cc3ccccc3)(c3ccccc3)C2=O)cc1OC (centres undefined) | -3.3% | ? | ? | 2.4% | 2.2% | 2.4%
N#C/C(=C\c1ccc(OCC(N)=O)cc1)S(=O)(=O)c1ccccc1 | -0.6% | -2.0% | 0.8% | 2.7% | -0.9% | 7.7%
C=CC[C@]12C=C(OC)C(=O)C=C1O[C@@H](c1ccc3c(c1)OCO3)[C@H]2C | · | -17.2% | 0.9% | · | 7.8% | -5.9%
O=C(CCNS(=O)(=O)c1ccc(F)c(Cl)c1)NCc1ccccc1F | -8.8% | 4.4% | -5.4% | 0.8% | -3.6% | -3.1%
COC(CNC(=O)c1cn(C)c2ccc(S(=O)(=O)N(C)C3CCCCC3)cc2c1=O)OC | -3.9% | ? | -25.1% | 0.2% | -19.8% | 10.7%
COc1ccc(C(=O)N/N=C/c2ccc(OC)c(CSc3ccccn3)c2)cc1 | -6.9% | -18.6% | -5.1% | 0.0% | -13.2% | -3.5%
COc1ccc(/C=C(\C#N)C(=O)OCC(=O)NCc2ccco2)cc1 | -30.0% | 2.3% | 12.2% | 2.2% | 2.7% | 7.1%
CN(CCc1ccccc1)C(=O)c1cccc(NC(=O)Cc2cccc(NC(=O)C3CCN(C(=O)c4ccccc4)CC3)c2)c1 | · | ? | ? | · | -22.2% | 7.4%
S=c1[nH]c2ccccc2n1Cc1ccccc1 | -13.3% | ? | ? | · | 8.44µM* | ?
CSc1ccc(/C=N/n2nnnc2N)cc1 | 2.1% | 0.0% | -0.3% | 1.1% | 0.3% | 12.0%
COC(=O)N/N=C/c1cn(CCOc2ccccc2)c2ccccc12 | -10.6% | ? | -0.2% | · | -3.8% | -1.6%
CN(C)Cc1ccccc1-c1ccc2ncnc(N(C)Cc3ccco3)c2c1 | -4.6% | ? | ? | -2.2%[56.1 µM] | · | ?
Cc1ccc(Nc2nc(Cl)nc(N(C)C#N)n2)cc1 | -24.2% | 23.1µM* | ? | 2.9% | -8.9% | -0.8%
Cc1nc(N2CCN(Cc3ccc4c(c3)OCO4)CC2)c2oc3ccccc3c2n1 | · | 9.2µM* | 7.31µM* | · | -23.4% | -6.1%
COc1ccc(-c2onc(C)c2C)cc1S(=O)(=O)Nc1cccc(C#N)c1 | 0.1% | 20.6µM* | 23.1µM* | 2.6% | · | 8.4%

Compound activity from PubChem.
